Results taken from PubChem BioAssay AID1159580 (chemical genetic matrix, 2015).
Where “and” joins values, the source holds several entries; their conditions need not be identical. Identical values can stand only once. In all, about 5,500 compounds went through this assay and about 2,000 (36%) were called active. Inconclusive results (about 18%) are left out. No stated cut-off is given here; in the data, active means normalized growth mostly below about 0.91 (no sharp cut-off); inconclusive means no clear call, values can overlap the other calls; inactive means mostly above about 0.92. Some of the results follow.

Assay: chemical genetic growth profiling, strain panel (AID 1159580);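 further: tested at 20 µM; growth read once vehicle control cultures reached saturation at 30 °C; 1 = growth at the plate median or of vehicle wells; lower values mean less growth of the strain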
Conditions: S. cerevisiae deletion strains, growth OD

Measured: normalized growth

CC(=O)O[C@H]1C[C@@H](OC(C)=O)C(C)(C)C2CC(=O)[C@]3(C)C(CC[C@@]4(C)[C@H](c5ccoc5)OC(=O)[C@H]5O[C@]543)[C@]21C (some centres not stated)
inactive: locus YAL021C, strain ccr4, hits give low values 0.973 | locus YAL026C, strain drs2, hits give low values 0.982 | locus YAL030W, strain snc1, hits give low values 0.989 | locus YBL061C, strain skt5, hits give low values 0.993 | locus YBR009C, strain hhf1, hits give low values 0.99 | locus YBR021W, strain FUR4, hits give low values 0.984 | locus YBR023C, strain chs3, hits give low values 1.01 | locus YBR171W, strain sec66, hits give low values 0.999 | locus YBR229C, strain ROT2, hits give low values 0.999 | locus YBR231C, strain swc5, hits give low values 1.01 | locus YBR279W, strain paf1, hits give low values 0.969 | locus YCL011C, strain gbp2, hits give low values 0.998 | locus YCL016C, strain dcc1, hits give low values 0.997 | locus YCL029C, strain bik1, hits give low values 1.01 | locus YCL061C, strain MRC1, hits give low values 0.99 | locus YCL069W, strain vba3, hits give low values 0.99 | locus YCR088W, strain abp1, hits give low values 0.988 | locus YDL005C, strain med2, hits give low values 0.985 | locus YDL035C, strain GPR1, hits give low values 0.982 | locus YDL040C, strain nat1, hits give low values 0.999 | locus YDL074C, strain BRE1, hits give low values 0.981 | locus YDL101C, strain DUN1, hits give low values 1.02 | locus YDL185W, strain tfp1, hits give low values 0.998 | locus YDL192W, strain arf1, hits give low values 1 | locus YDR001C, strain nth1, hits give low values 0.976 | locus YDR069C, strain doa4, hits give low values 0.989 | locus YDR101C, strain arx1, hits give low values 0.997 | locus YDR137W, strain rgp1, hits give low values 0.974 | locus YDR159W, strain sac3, hits give low values 0.973 | locus YDR162C, strain NBP2, hits give low values 1 | locus YDR195W, strain ref2 0.94 | locus YDR297W, strain sur2, hits give low values 0.988 | locus YDR318W, strain mcm21, hits give low values 1.01 | locus YDR334W, strain swr1, hits give low values 0.983 | locus YDR335W, strain msn5, hits give low values 0.98 | locus YDR388W, hits give low values 1.01 | locus YDR392W, strain spt3, hits give low values 0.997 | locus YDR502C, strain sam2, hits give low values 1.03 | locus YEL003W, strain gim4, hits give low values 0.991 | locus YEL037C, strain rad23, hits give low values 0.988 | locus YEL061C, strain CIN8 (second series), hits give low values 0.994 | locus YER015W, strain faa2, hits give low values 0.994 | locus YER016W, strain bim1, hits give low values 0.991 | locus YER110C, hits give low values 1.02 | locus YER111C, strain swi4, hits give low values 1 | locus YER155C, strain BEM2 (second series), hits give low values 0.992 | locus YER155C, strain BEM2, hits give low values 1.01 | locus YER167W, strain BCK2, hits give low values 0.997 | locus YFR010W, strain ubp6, hits give low values 0.981 | locus YGL078C, strain dbp3, hits give low values 1.03 | locus YGL086W, strain mad1, hits give low values 1.01 | locus YGL167C, strain pmr1, hits give low values 0.997 | locus YGL173C, strain kem1, hits give low values 0.99 | locus YGL227W, strain vid30, hits give low values 0.993 | locus YGL240W, strain doc1, hits give low values 1.01 | locus YGL248W, strain PDE1, hits give low values 1 | locus YGL253W, strain hxk2, hits give low values 0.988 | locus YGR078C, strain PAC10, hits give low values 1.02 | locus YGR135W, strain pre9, hits give low values 1.06 | locus YGR252W, strain gcn5, hits give low values 0.994 | locus YHR013C, strain ard1, hits give low values 0.998 | locus YHR027C, strain rpn1, hits give low values 0.994 | locus YHR030C, strain SLT2, hits give low values 0.969 | locus YHR079C, strain IRE1 (second series), hits give low values 1.02 | locus YHR079C, strain IRE1, hits give low values 0.966 | locus YHR094C, strain hxt1, hits give low values 1.02 | locus YHR129C, strain ARP1, hits give low values 1.01 | locus YHR142W, strain chs7, hits give low values 1.01 | locus YHR200W, strain rpn10, hits give low values 1.02 | locus YIL066C, strain RNR3, hits give low values 0.998 | locus YIL073C, strain SPO22, hits give low values 1.32 | locus YIL125W, strain kgd1, hits give low values 1.01 | locus YIR030C, strain dcg1, hits give low values 1.01 | locus YJL092W, strain hpr5, hits give low values 0.994 | locus YJL095W, strain BCK1 (second series), hits give low values 0.996 | locus YJL095W, strain BCK1, hits give low values 1.04 and 0.973 | locus YJL115W, strain asf1, hits give low values 0.973 | locus YJL129C, strain trk1, hits give low values 0.991 | locus YJL134W, strain LCB3, hits give low values 1 | locus YJL154C, strain vps35, hits give low values 0.986 | locus YJL164C, strain tpk1, hits give low values 0.994 | locus YJL166W, strain qcr8, hits give low values 0.993 | locus YJL168C, strain set2, hits give low values 1.01 | locus YJL187C, strain SWE1 (second series), hits give low values 1.02 | locus YJL187C, strain SWE1, hits give low values 0.988 | locus YJR043C, strain POL32, hits give low values 0.958 | locus YJR066W, strain TOR1, hits give low values 0.915
